Measured values published in PubChem BioAssay (Tox21).
Several values for one entry are separate records, joined by “and”; a condition that tells them apart may be missing. Identical values can stand only once. Inconclusive results are not listed. Where a call stands in place of a potency, no number is given. A structure can be active in one record and inactive in another. Activity calls are given as the source filed them. The call rests on the fitted dose curve; in most records, active means well fitted cell-killing curve with a large enough effect in the repeat runs; inconclusive means weak or mixed curves, or effect the other way; inactive means flat fitted curve, though single readings scatter.

experiment: qHTS RealTime-Glo MT Cell Viability Assay in HEK293 cells - 16 hour (AID 1224872); settings: RealTime-Glo luminescence; series mostly up to 76.8 µM; further: nearly all actives have a fitted effect of over 50% in size
Excerpt: National Center for Advancing Translational Sciences [NCATS]
NIH Chemical Genomics Center [NCGC]
U.S. Environmental Protection Agency [EPA]
National Institutes of Environmental Health Sciences [NIEHS]
National Toxicology Program [NTP]
U.S. Food and Drug Administration [FDA]
Measure of cell viability is critical in the cell-base assay. Analysis of cell viability is necessary for the characterization of cell responses to cytotoxic drugs and environmental stress. A RealTime-Glo MT Cell Viability Assay to monitor cell viability in real time of continues cell culture during 40 hours of compound treatment was used to screen Tox21 10K library compounds in Hek293 cells. The RealTime-Glo MT Cell Viability Assay is a nonlytic, homogeneous, bioluminescent method to measure cell viability in real time using a simple, plate-based method. The assay involves adding NanoLuc luciferase and a cell-permeant prosubstrate to cells in culture. Viable cells reduce the proprietary prosubstrate to generate a substrate for NanoLuc luciferase. This substrate diffuses from cells into the surrounding culture medium, where it is rapidly used by the NanoLuc Enzyme to produce a luminescent signal. The signal correlates with the number of viable cells, making the assay well suited for cytotoxicity studies.
Tox21 Assay Protocol Summary:
The mixture of Hek293 cell suspension and reagents were dispensed at 600cells/6 ul/well in 1536-well tissue culture treated black solid bottom plates using a Multidrop dispenser. After the assay plates were incubated at a 37 C/5% CO2 incubator for 5 hours, 23 nL of compounds dissolved in DMSO, positive and negative controls was transferred to the assay plate by a pintool work station. The plates were incubated at 37 C for 40 hours. The luminescence intensity were measured at 0h, 8h, 16h, 24h, 32h and 40h time points using ViewLux plate reader during compound treatment.
Potency means the concentration at half of the fitted maximal effect.

SMILES	Potency
CCC(C)(O)CCCC(C)C (stereo not given)	inactive
O=C(OCc1ccccc1)c1ccccc1O	inactive
Cc1cccc([N+](=O)[O-])c1C	inactive
COC(=O)Nc1nc2ccc(S(=O)c3ccccc3)cc2[nH]1 (stereo not given)	1.34 µM (active)
CC(C)(C)NC(=O)[C@H]1CC[C@H]2[C@@H]3CC[C@H]4NC(=O)C=C[C@]4(C)[C@H]3CC[C@]12C	inactive
CC(C)CC(C)(O)C#CC(C)(O)CC(C)C (stereo not given)	inactive
c1cc(-c2ccncc2)ccn1	inactive
CC(C)OC=O	inactive
C=C(C)C(=O)OCCOC(=O)C(=C)C	inactive
c1ccc2c(c1)c1cccc3ccc4cccc2c4c31	inactive
C/C=C/C(=O)O	inactive
CN(C)c1nc(N(C)C)nc(N(C)C)n1	inactive
CNCCCC12CCC(c3ccccc31)c1ccccc12	54.9 µM (active)
O=CCc1ccccc1	inactive
O=C(/C=C/c1ccccc1)OCc1ccccc1	inactive
O=C(c1ccccc1)c1ccc(O)cc1O	inactive
O=C(COc1ccc(Cl)cc1)N1CCN(Cc2ccc3c(c2)OCO3)CC1	38.9 µM (active) and inactive
COc1cc([C@@H]2c3cc4c(cc3[C@H](O)[C@H]3COC(=O)[C@H]23)OCO4)cc(OC)c1OC	inactive
CCCc1c(OCCCCc2nn[nH]n2)ccc(C(C)=O)c1O	inactive
CCOC(=O)C(C#N)=C(c1ccccc1)c1ccccc1	inactive

SMILES	Potency
O=C(O)c1ccccc1Nc1cccc(C(F)(F)F)c1	inactive
CCCCC(CC)COC(=O)c1ccc(N(C)C)cc1 (stereo not given)	inactive
O=S(=O)(O)c1ccc(O)cc1	inactive
C[Si](C)(C)O[Si](C)(C)C	inactive
CC(C)OC(=O)C(C)(C)Oc1ccc(C(=O)c2ccc(Cl)cc2)cc1	21.9 µM (active) and 16.9 µM (active)
c1ccc2cc(Nc3ccc(Nc4ccc5ccccc5c4)cc3)ccc2c1	inactive
Nc1ccc(Nc2ccccc2)cc1	43.2 µM (active)
CC(=O)C1(C)CC2=C(CCCC2(C)C)CC1C (stereo not given)	inactive
CCCCOCCOCCOCCO	inactive
Cc1cccc(N(C)C(=S)Oc2ccc3ccccc3c2)c1	inactive
O=C=Nc1ccc(Cc2ccc(N=C=O)cc2)cc1	inactive
c1ccc2c(c1)Oc1ccccc1S2	inactive
c1ccncc1	inactive
COC(=O)CCC(=O)OC	inactive
Cc1c(C(N)=O)cc([N+](=O)[O-])cc1[N+](=O)[O-]	inactive
O=C1OC2(c3cc(Br)c(O)c(Br)c3Oc3c2cc(Br)c(O)c3Br)c2c(Cl)c(Cl)c(Cl)c(Cl)c21	inactive
Brc1cc(Oc2cc(Br)c(Br)c(Br)c2Br)c(Br)c(Br)c1Br	inactive
Cc1ccc(C(=O)c2cc(O)c(O)c([N+](=O)[O-])c2)cc1	inactive
CC1=CCC(C(C)(C)O)CC1 (stereo not given)	inactive
Cc1cccc(C(=O)O)c1	inactive
